Results filed as inconclusive are left out. Active and inactive are the calls of the source. The call rests on the fitted dose curve; in most records, active means well fitted inhibition curve with a large enough effect; inconclusive means small, poorly fitted or top-dose-only effect; inactive means flat fitted curve, though single readings scatter.
Tests used:
[1] = qHTS profiling for inhibitors of Plasmodium falciparum proliferation (AID 504749);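 on activity, negative = inhibition: 0% = DMSO vehicle and full inhibition = artemisinin control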; on all read-outs here: nearly all actives have a fitted effect of over 60% in size; conditions: P. falciparum in erythrocytes, SYBR Green DNA, 72 h; for activity, negative = inhibition: at 28.7 µM (top of the series)
How it was run: (§1)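 SYBR Green fluorescence of parasite DNA, read after lysis and overnight dark incubation, measured growth over 72 h in erythrocyte culture at 0.3% parasitemia and 2.5% hematocrit. Data normalised to DMSO and 0.29 uM artemisinin, with plate-drift correction.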

3D7 = assay: as above; conditions: P. falciparum in erythrocytes, SYBR Green DNA, 72 h; series mostly up to 28.7 µM
How it was run: as §1

7G8 = assay: as above; conditions: P. falciparum in erythrocytes, SYBR Green DNA, 72 h; series mostly up to 28.7 µM
How it was run: as §1

AA1029 = assay: as above; conditions: P. falciparum in erythrocytes, SYBR Green DNA, 72 h; series mostly up to 28.7 µM
How it was run: as §1

AS120 = assay: as above; conditions: P. falciparum in erythrocytes, SYBR Green DNA, 72 h; series mostly up to 28.7 µM
How it was run: as §1

C2A = assay: as above; conditions: P. falciparum in erythrocytes, SYBR Green DNA, 72 h; series mostly up to 28.7 µM
How it was run: as §1

CP192 = assay: as above; conditions: P. falciparum in erythrocytes, SYBR Green DNA, 72 h; series mostly up to 28.7 µM
How it was run: as §1

CP194 = assay: as above; conditions: P. falciparum in erythrocytes, SYBR Green DNA, 72 h; series mostly up to 28.7 µM
How it was run: as §1

CP211 = assay: as above; conditions: P. falciparum in erythrocytes, SYBR Green DNA, 72 h; series mostly up to 28.7 µM
How it was run: as §1

CP238 = assay: as above; conditions: P. falciparum in erythrocytes, SYBR Green DNA, 72 h; series mostly up to 28.7 µM
How it was run: as §1

CP215 = assay: as above; conditions: P. falciparum in erythrocytes, SYBR Green DNA, 72 h; series mostly up to 28.7 µM
How it was run: as §1

ATS189 = assay: as above; conditions: P. falciparum in erythrocytes, SYBR Green DNA, 72 h; series mostly up to 28.7 µM
How it was run: as §1

ATS95 = assay: as above; conditions: P. falciparum in erythrocytes, SYBR Green DNA, 72 h; series mostly up to 28.7 µM
How it was run: as §1

CP185 = assay: as above; conditions: P. falciparum in erythrocytes, SYBR Green DNA, 72 h; series mostly up to 28.7 µM
How it was run: as §1

CP191 = assay: as above; conditions: P. falciparum in erythrocytes, SYBR Green DNA, 72 h; series mostly up to 28.7 µM
How it was run: as §1

CP201 = assay: as above; conditions: P. falciparum in erythrocytes, SYBR Green DNA, 72 h; series mostly up to 28.7 µM
How it was run: as §1

CP203 = assay: as above; conditions: P. falciparum in erythrocytes, SYBR Green DNA, 72 h; series mostly up to 28.7 µM
How it was run: as §1

CP217 = assay: as above; conditions: P. falciparum in erythrocytes, SYBR Green DNA, 72 h; series mostly up to 28.7 µM
How it was run: as §1

CP237 = assay: as above; conditions: P. falciparum in erythrocytes, SYBR Green DNA, 72 h; series mostly up to 28.7 µM
How it was run: as §1
Potency means the concentration at half of the fitted maximal effect.

Oc1ccc(Cl)cc1Cc1cc(Cl)ccc1O
inactive: Potency (3D7) | Potency (C2A) | Potency (CP192) | Potency (CP194) | Potency (CP211) | Potency (CP238)
active: Potency ([1]; parasite line B) 11.2 µM | Potency (7G8) 11.2 µM | Potency (AA1029) 10 µM | Potency (AS120) 7.08 µM

CN(C)CCOC(c1ccc(Cl)cc1)c1ccccn1 (centres undefined)
inactive: activity, negative = inhibition ([1]; parasite line A) 5.62% | Potency (3D7) | Potency (C2A) | Potency (CP192) | Potency (CP211) | Potency (CP215)

Cn1c(=O)c2[nH]c(Br)nc2n(C)c1=O
inactive: activity, negative = inhibition ([1]; parasite line B) -4.72% | Potency (3D7) | Potency (7G8) | Potency (AS120) | Potency (ATS189) | Potency (ATS95) | Potency (C2A) | Potency (CP185) | Potency (CP191) | Potency (CP192) | Potency (CP194) | Potency (CP201) | Potency (CP203) | Potency (CP211) | Potency (CP215) | Potency (CP217) | Potency (CP237) | Potency (CP238)

Cc1cc2c(OCC(CNC(C)(C)C)OC(=O)c3ccccc3)cccc2[nH]1 (centres undefined)
active: Potency (CP237) 11.2 µM
inactive: Potency (CP185) | Potency (CP192) | Potency (CP194) | Potency (CP201) | Potency (CP211) | Potency (CP217) | Potency (CP238)

Cc1cc(CC(=O)O)c(C)n1-c1ccc(Cl)cc1
inactive: Potency (3D7) | Potency (ATS189) | Potency (ATS95) | Potency (C2A) | Potency (CP185) | Potency (CP192) | Potency (CP194) | Potency (CP201) | Potency (CP203) | Potency (CP211) | Potency (CP215) | Potency (CP238)
active: Potency (7G8) 11.2 µM

O=C(CN1CCN(Cc2ccc3c(c2)OCO3)CC1)N1c2ccccc2Sc2ccccc21
active: Potency (7G8) 7.94 µM | Potency (AS120) 10 µM | Potency (ATS189) 8.91 µM | Potency (C2A) 11.2 µM | Potency (CP217) 11.2 µM
inactive: Potency (CP192) | Potency (CP201)

O=C(O)CCc1nc2ccccc2[nH]1
active: Potency (3D7) 0.0045 µM
inactive: Potency (CP238)

CC[N+](C)(CC)CCOC(=O)C(O)(c1ccccc1)C1CCCCC1 (centres undefined)
inactive: activity, negative = inhibition ([1]; parasite line A) -48% | Potency (AA1029) | Potency (AS120) | Potency (ATS189) | Potency (ATS95) | Potency (C2A) | Potency (CP191) | Potency (CP192) | Potency (CP194) | Potency (CP201) | Potency (CP203) | Potency (CP215) | Potency (CP217) | Potency (CP237) | Potency (CP238)

C[N+]1(C)CCC(=C(c2ccccc2)c2ccccc2)CC1
inactive: Potency (AA1029) | Potency (AS120) | Potency (ATS189) | Potency (ATS95) | Potency (C2A) | Potency (CP185) | Potency (CP194) | Potency (CP201) | Potency (CP203) | Potency (CP211) | Potency (CP215) | Potency (CP217) | Potency (CP237) | Potency (CP238)

CC(C)(Cc1c[nH]c2ccccc12)NCC(O)COc1ccccc1C#N (centres undefined)
active: Potency (7G8) 8.91 µM | Potency (AA1029) 8.91 µM | Potency (CP237) 10 µM
inactive: Potency (CP192) | Potency (CP201) | Potency (CP215)

Cc1ccc2c(Br)cc(Br)c(O)c2n1
active: Potency ([1]; parasite line B) 12.6 µM | Potency (7G8) 7.08 µM | Potency (AS120) 8.91 µM | Potency (CP185) 10 µM | Potency (CP194) 13.5 µM | Potency (CP211) 15.1 µM | Potency (CP215) 9.53 µM | Potency (CP217) 10 µM

O=S(c1cc(Cl)cc(Cl)c1O)c1cc(Cl)cc(Cl)c1O
active: Potency (CP191) 17.8 µM | Potency (CP237) 7.08 µM
inactive: Potency (7G8)

Oc1c(Cl)cc(Cl)c(Cl)c1Cc1c(O)c(Cl)cc(Cl)c1Cl
active: Potency ([1]; parasite line A) 11.2 µM | Potency (7G8) 4.47 µM | Potency (AS120) 11.2 µM | Potency (CP191) 8.91 µM | Potency (CP194) 10.7 µM | Potency (CP201) 10.7 µM | Potency (CP203) 7.57 µM | Potency (CP211) 12 µM | Potency (CP215) 7.57 µM | Potency (CP217) 8.91 µM | Potency (CP237) 11.2 µM | Potency (CP238) 10 µM

CCNC(=O)/C=C/c1cccc(Br)c1
inactive: activity, negative = inhibition ([1]; parasite line B) -15.2% | Potency (3D7) | Potency (7G8) | Potency (AA1029) | Potency (AS120) | Potency (ATS95) | Potency (C2A) | Potency (CP185) | Potency (CP192) | Potency (CP194) | Potency (CP201) | Potency (CP203) | Potency (CP211) | Potency (CP215) | Potency (CP217) | Potency (CP237) | Potency (CP238)
